# Screening results: PubChem, several laboratories
# DAT uptake mod: changed human dopamine transporter uptake under cocaine IC80. LLC-PK1 hDAT cells, [14C]-dopamine uptake with cocaine IC80; actives deviate in either direction. B-score at 10 µM. Q01959. hit rate 1.3% among 110,000;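 active = Z score or B-score, a plate-position-corrected score, falls beyond the plate's 99.7% confidence bounds, in either direction; inactive = both scores lie inside the 99.7% bounds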;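 also: scored against the spread of the other compound wells on the same plate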
# CYP2C9 act: increases human cytochrome P450 2C9 activity; hit rate 1.4% among 96,000; AID 1024; recombinant CYP2C9, luciferin-H conversion, luminescence; hits give high values; factor 1 = untreated enzyme, 0 = blocked; P11712; activation factor at 5 µM;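 active = activation factor of 2 or more for CYP2C9 at a 5 µM dose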;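 also: 0 = sulfaphenazole-blocked wells and 1 = vehicle-only wells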
# CYP2C19 activ: increases human CYP2C19 enzyme activity. P33261. recombinant CYP2C19, luciferin-H EGE luminescence; hits give high values; 0 = fully inhibited enzyme, 1 = untreated enzyme. activation factor at 5 µM. 96,000 tested, under 10 active. AID 1025;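 active = activation factor of at least 2 at 5 µM in the primary screen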;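 also: 0 = wells with 2.5 mM tranylcypromine and 1 = vehicle-only wells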
# Target sequence (P33261 whole entry, looked up): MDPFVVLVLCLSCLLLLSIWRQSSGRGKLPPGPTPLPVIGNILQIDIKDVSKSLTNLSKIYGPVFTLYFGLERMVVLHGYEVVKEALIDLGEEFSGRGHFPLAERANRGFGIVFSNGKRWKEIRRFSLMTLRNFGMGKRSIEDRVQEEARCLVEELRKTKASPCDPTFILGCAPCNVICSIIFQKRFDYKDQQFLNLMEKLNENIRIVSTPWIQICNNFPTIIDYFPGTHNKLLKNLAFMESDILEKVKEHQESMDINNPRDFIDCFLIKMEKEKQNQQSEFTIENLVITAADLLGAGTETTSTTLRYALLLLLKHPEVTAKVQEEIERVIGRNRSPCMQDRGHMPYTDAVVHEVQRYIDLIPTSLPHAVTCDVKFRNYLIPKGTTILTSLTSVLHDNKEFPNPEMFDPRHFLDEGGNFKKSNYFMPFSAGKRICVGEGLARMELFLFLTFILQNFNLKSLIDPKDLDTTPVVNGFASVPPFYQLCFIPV
# CYP2C9 inhib: human CYP2C9 inhibition | CYP2C9 Supersomes, luciferin-H conversion, luminescence | inhibition, % at 5 µM | hit rate 20% among 96,000 | AID 777;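 active = blocking of liver enzyme CYP2C9 beyond about 50% at 5 µM, limit read from the data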
# D1 mod: allosterically modulates the human D1 dopamine receptor; AID 641; B-score at 10 µM; HEK293 D1, CRE-luciferase, dopamine EC30 potentiation; actives deviate in either direction; hit rate 5.9% among 58,000;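 active = luminescence count or its row- and column-corrected plate score outside the 99.7% band of the plate's sample wells, on either side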
# CYP2C19 inhib: blocks human cytochrome P450 2C19 | hit rate 21% among 96,000 | P33261 | CYP2C19 Supersomes, luciferin-H EGE luminescence, 30 min | inhibition, % at 5 µM;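 active = CYP2C19 inhibition above a set limit at 5 µM in the primary screen, cut at about 50% in these data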;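 also: plate controls were negative control wells for no effect and 2.5 mM tranylcypromine positive control for full effect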
# Active calls of the source: *; x = no result shown. Sampled rows, rich in hits. Any-hit rate of the full collection: about 28%.
SMILES,DAT uptake mod,CYP2C9 act,CYP2C19 activ,CYP2C9 inhib,D1 mod,CYP2C19 inhib
c1ccc(Cn2nnnc2C(c2ccccc2)N2CCN(c3nc4ccccc4s3)CC2)cc1 (stereo not given),1.5,0.4,0.4,65*,x,58*
O=C1C2C3C=CC(C3=C3CCCCC3)C2C(=O)N1Cc1ccccc1 (stereo not given),-0.04,0.4,0.9,55*,0.47,7
COc1ccc(-n2nc(C(=O)N3CCN(Cc4ccc5c(c4)OCO5)CC3)c3ccccc3c2=O)cc1,0.85,0.3,0.7,74*,0.035,33
Cn1ccnc1SCC(=O)NC1CCCCC1,0.95,1,0.1,-5,x,92*
Brc1ccc(NC2=Nc3ccccc3CC2)cc1,-1.2,0.7,0.5,28,x,52*
CCCCn1nnnc1SCC(=O)Nc1ccc2c(c1)OCCO2,-1.2,0.4,0.3,59*,-0.55,67*
CNC(=O)C1CC(=O)N(Cc2ccc3c(c2)OCO3)C(=Nc2ccc(OC)cc2)S1 (stereo not given),-0.62,0.7,0.4,35,-0.89,56*
O=C(/C=C/c1ccco1)NCC1CCCO1 (stereo not given),x,1,1,5,x,3
Cc1ccc2cc(C)c3nnc(SCC(=O)Nc4nc5c(s4)CCCC5)n3c2c1C,1.9,0.5,0.6,50*,x,40
CCOC(=O)c1nc(C)n(-c2ccc(Cl)cc2)n1,-0.85,0.9,0.8,5,x,22
COc1ccc(CCn2c(C)cc(C(=O)CSc3nnc(N)s3)c2C)cc1,x,x,x,x,-0.72,x
Cc1ccc(C)c(N2CCN(C(=O)CCCn3c(=S)[nH]c4cc5c(cc4c3=O)OCO5)CC2)c1,0.12,0.2,0.5,77*,1.3,54*
Clc1cccc(-c2nn3c(Cn4cnc5ccccc54)nnc3s2)c1,0.018,0.7,0.9,28,1.8,14
Cc1cccc(S(=O)(=O)Nc2ccc(C)c3c2OC(C)(C)C3)c1,0.48,2.1*,0,-111,x,97*
O=C(CCl)N(c1ccccc1)c1c[nH]c2ccccc12,0.43,0.1,0.6,95*,x,44
CC1CCN(Cc2nc3c(c(=O)n(C)c(=O)n3C)n2CCCc2ccccc2)CC1,-0.8,0.6,0.9,40,0.4,7
Cc1cc(C)n(-c2ccc(C(=O)Nc3ccc(S(=O)(=O)NCc4ccco4)cc3)cc2)n1,-0.79,0.3,0.8,66*,-2.3,24
CCCCn1c(O)c(C(CC)=Nc2ccc3c(c2)CCC3)c(=O)[nH]c1=O,-0.55,1,1,4,0.32,5
N#Cc1ccccc1Cn1c(=O)n(-c2ccc(CC(=O)NCc3ccco3)cc2)c(=O)c2sccc21,0.00078,0.9,1.2,12,-0.22,-21
CCOC(=O)C1=C(C)N(c2ccccc2)C(=O)C1,-0.88,x,x,x,x,x
CCS(=O)(=O)N1CCN(c2ccccc2F)CC1,0.28,0.1,0.5,90*,1.7,50*
Cc1cc(NC(=O)CSc2nc(-c3ccc(F)cc3)cs2)no1,-0.44,1.1,0.9,-8,-0.018,12
O=C(CC(c1ccccc1)c1cc(Br)ccc1O)NCc1ccco1 (stereo not given),2,0,0,99*,0.2,99*
O=S(=O)(NC1CCCC1)c1ccc(S(=O)(=O)NC2CCCC2)cc1,-1.7,0.1,0,86*,-0.018,98*
CCCCOc1ccc(Cl)cc1CSc1nnc(CC)n1N,0.44,0.4,0.5,64*,x,54*
SMILES,DAT uptake mod,CYP2C9 act,CYP2C19 activ,CYP2C9 inhib,D1 mod,CYP2C19 inhib
CCC(=O)Nc1ccc2c(c1)OCCO2,0.78,0.8,1,16,x,1
CCO[C@@H]1OC(C(N)=O)=C[C@H](c2coc3ccccc3c2=O)[C@H]1CCCO,-0.17,x,x,x,x,x
Cc1sc2ncnc(NCc3ccccc3)c2c1C,0.15,0.5,0.2,47,x,75*
CCOC(=O)C1(S(=O)(=O)c2ccc(Cl)cc2)CCN(Cc2ccc(Cl)cc2)CC1,0.82,0.3,0.4,69*,x,57*
CCc1ccc(NC(=O)c2cccnc2)cc1,0.39,1.1,1.1,-5,-0.075,-8
CCOc1ccccc1N1CC(C(=O)Nc2ccc(C(=O)O)cc2)CC1=O (stereo not given),0.19,1,1,3,0.4,4
CCCCNC(=O)c1sc(=S)n2c1[nH]c(=O)c1ccccc12,-0.3,0.1,0.8,94*,-2.1,18
CCC(c1nnnn1CCC(C)C)N1CCC(C(N)=O)CC1 (stereo not given),0.37,1.1,1.2,-7,0.2,-18
Cc1ccc(NC(=O)C2CCN(C(=O)NC3CCCCC3)CC2)cc1,0.12,x,x,x,x,x
O=S(=O)(Nc1ccc2c(c1)CCC2)c1cccs1,0.3,0.2,0,83*,0.072,99*
O=C(NCc1ccc(F)cc1)c1ccc(CS(=O)(=O)Cc2ccccc2F)o1,1.4,1.1,0.7,-8,-0.38,30
Cn1c(=O)oc2cc(S(=O)(=O)NC3CCCc4ccccc43)ccc21 (stereo not given),0.042,1.3,1,-28,x,-3
COc1cccc(/C=C/c2ccncc2)c1OC,x,0,0,98*,-0.24,99*
CC(C)NC(=O)c1ccccc1NC(=O)CS(=O)(=O)Cc1ccccc1,1.2,0.2,0.8,80*,x,17
Cc1cc(C)c(C#N)c(N2CCOCC2)n1,-0.36,x,x,x,x,x
O=C(Cn1ncc2c(=O)oc3ccccc3c21)N1CCCc2ccccc21,0.28,0.3,0.6,67*,0.55,43
NC(=O)C1=C[C@H](c2csc3ccccc23)C[C@H](OCCCCO)O1,1.2,x,x,x,x,x
COc1cc(/C=N/NC(=O)C(=O)N2CCCC2)ccc1O,1.4,1.4,1.1,-36,x,-13
CCCCCOc1ccc2oc(=O)c3c(c2c1)CCCN3C(=O)CN1CCCC(C(=O)OCC)C1 (stereo not given),1.1,0.1,0.2,94*,x,76*
O=c1c2ccccc2n(Cc2cccc(F)c2)c(=O)n1C1CCCC1,0.12,0.7,0.7,27,x,32
CC(=O)C1=C(O)C(=O)N(c2ccc(C)cc2)C1c1ccccn1 (stereo not given),0.19,x,x,x,x,x
